Results from ChEMBL document CHEMBL3988442, “University of Dundee, Small-Polar-MMV Screening Library” (2021).
The whole screen tested about 48,000 compounds, of which about 13,000 (27%) showed an effect of 50% or more. The list shows a part of the results.

These molecules were tested on Wolbachia pipientis (assay: Anti-Wolbachia Cell-Based Screen). Conditions: 5 µM.
Type: functional
Set-up: scale not given: in the data most compounds retested in dose-response had high values

| Compound | Percent Effect |
| --- | --- |
| COc1ccccc1OCCC(=O)N1CCCC1Cn1cc(C)cn1 (stereo unspecified) | -7.788% |
| c1ccc(OCCCn2ccnc2-c2cn(C3CCNCC3)nn2)cc1 | 87.94% |
| CN(C)c1cc(C(=O)N2CCCC(n3cccn3)C2)ccn1 (stereo unspecified) | -2.177% |
| CCN(CC(=O)Nc1cc(C(C)(C)C)no1)Cc1ccc(Cl)s1 | 1.082% |
| CC(C)(C)c1nc(CN2CCC(c3nc4cc(Cl)ccc4o3)CC2)no1 | -20.96% |
| COCCN1C(=O)[C@H]2CC[C@@H]1CN(Cc1nnc(C3CC3)o1)C2 | 101% |
| Cc1cc(C)c(C(=O)Nc2cccc(CN3CCC(CO)CC3)c2)o1 | 132.4% |
| NC(=O)CSc1ccccc1NC(=O)C1CCCC1 | 99.94% |
| O=C(O)c1cc(-c2ccoc2)cc(S(=O)(=O)NC2CC2)c1 | 13.87% |
| COCC(C)(O)CNC(=O)COc1ccccc1OC (stereo unspecified) | 1.741% |
| CCCN1CCN(C(=O)C(C)n2cc(Br)cn2)CC1 (stereo unspecified) | 6.17% |
| CCOC(=O)C1CCN(C(=O)c2cnn(-c3ccccc3F)c2N)CC1 | 125.9% |
| OCCC1CN(C2CCC2)CCN1C1CCCC1 (stereo unspecified) | 7.142% |
| O=C(COCC1CCCCO1)N1CCN(Cc2ccccc2F)C(=O)C1 (stereo unspecified) | -11.31% |
| Cc1nn(C)c(N(C)C)c1CNCC(O)c1ccccc1 (stereo unspecified) | -19.87% |
| COc1cccc(CN2CCC3(CC2)CCN(c2ncc(C)cn2)C3)c1.O=C(O)C(F)(F)F | -9.924% |
| CCc1ccccc1OCC(=O)Nc1ccnc(OCCN(C)C)c1 | 4.07% |
| COCC1CN(S(=O)(=O)C2CC2)Cc2ncn(CC3CC3)c21 (stereo unspecified) | 93.96% |
| Cc1noc(Cl)c1CCC(=O)N1CCc2sccc2C1 | 4.589% |
| O=C(CCc1nccs1)N1CCN(c2ccc(Br)cn2)CC1 | 15.4% |
| CC1c2ncc(Cn3cccn3)n2CCN1Cc1ccc(F)cc1.O=C(O)C(F)(F)F (stereo unspecified) | 95.73% |
| CN(Cc1cc(Br)cn1C)C(=O)c1cc(Cl)ccn1 | -3.777% |
| CN(CC1(CO)CCC1)C(=O)C1CCC(=O)N(Cc2ccc(Cl)cc2)C1 (stereo unspecified) | 0.1062% |
| CN(C(=O)C1CCCC1)C(c1cccc(F)c1)c1ccccn1 (stereo unspecified) | 96.46% |
| CCn1cnnc1C1CCN(C(=O)COc2ccccc2OC)CC1 | 7.042% |
| CCC(=O)N1CCC2(CC1)CC(CC(=O)N(C)C)c1ccc(F)cc12 (stereo unspecified) | 103% |

| Compound | Percent Effect |
| --- | --- |
| Cc1cc(-c2ccc(C(=O)O)cc2)nc(C2CCN(C(C)C)CC2)n1 | 108.9% |
| NC(=O)CN(CC(=O)NCc1cc(F)cc(F)c1)C1CCCC1 | 2.456% |
| O=C(O)C(F)(F)F.O=C1CC[C@]2(CC[C@@H](NCc3ccc4c(c3)OCO4)CC2)N1 | -34.14% |
| Cc1cc(S(=O)(=O)N2CCC(S(C)(=O)=O)CC2)ccc1F | -10.45% |
| Cc1nc(CN(CCc2ccccc2)C2CCN(C)CC2)no1 | -15.44% |
| N#Cc1cccnc1N1CCCC(CO)(Cc2ccccc2F)C1 (stereo unspecified) | 12.54% |
| Cc1nccn1-c1ccc(N2CCC(N[C@H](C)C(C)C)CC2)cc1 | 17.33% |
| Cc1ccc(F)cc1NC(=O)CNc1cccc2c1CCCC2 | -15.05% |
| CC(C)=CCS(=O)(=O)Cc1nc(C(C)C)no1 | -0.5421% |
| Cc1nc2n(n1)CC(NCc1nnc(C(C)(C)C)o1)CC2 (stereo unspecified) | -15.95% |
| CN1CCN(Cc2c(Cl)ccc(O)c2Cl)CC1C(=O)O (stereo unspecified) | 96.73% |
| CC(C)OCCOCC(O)CN(C)C(=O)Nc1ccc(F)cc1Cl (stereo unspecified) | -7.203% |
| CC(C)NC(=O)N1CCC2(CCCO2)C1 (stereo unspecified) | 5.792% |
| COc1ccc(OCc2cc(C(=O)N3C[C@@H](C)O[C@@H](C)C3)n[nH]2)c(Cl)c1 | -0.1203% |
| OCCN1CCN(Cc2cn(-c3ccccc3)nn2)CC1 | -6.326% |
| COC(=O)c1ccc(Cl)c(NS(=O)(=O)c2cnn(C)c2)c1 | -1.605% |
| COCCN(Cc1ccccn1)C(=O)CC1OCCc2sccc21 (stereo unspecified) | 9.879% |
| CSc1nnc(CC2CCN(C(=O)CCc3cccnc3)CC2)n1C | -9.622% |
| COCC(=O)N[C@H](C)c1c(-c2ccc(OC)cc2)noc1C(=O)O | -10.1% |
| CCN(CC1CCOC1)C(=O)c1cc(F)ccc1N1CCN(C)CC1 (stereo unspecified) | 87.35% |
| Cc1nc(CN2CCCC(CCc3ccc(F)c(F)c3)C2)c[nH]1 (stereo unspecified) | -4.452% |
| CC(C)NC(=O)CNC(=O)C12CCC(=O)N1c1cc(Cl)ccc1S2 (stereo unspecified) | -9.931% |
| Cc1nn(C)c(Oc2ccccc2)c1CNC1CCOc2ccccc21 (stereo unspecified) | 17.34% |
| CNc1cncc(C2CCCN2Cc2ccnc(C)n2)n1 (stereo unspecified) | 94.65% |
| Cc1ccc(C)c(OC2CCN(C(=O)c3ccc(O)nc3)CC2)c1 | -12.69% |
